Test results taken from PubChem BioAssay (Tox21).
Inconclusive results are not listed. Activity calls are given as the source filed them. Unless noted, calls come from the whole dose curve; as a rule, active = well fitted curve in the direction sought with a large enough effect in the repeat runs; inconclusive = weak or mixed curves; inactive = no such curve, though single readings can be large; an effect the other way counts as inactive or inconclusive.

How the values were obtained:
[1] = target: Estrogen receptor beta (Homo sapiens) (UniProt Q92731); test: qHTS assay to identify small molecule antagonists of the estrogen receptor beta (ER-beta) signaling pathway (AID 1259378; active = well fitted inhibition curve with a large enough effect in the signal ratio in the repeat runs, not every such curve was filed as active; the % refers to the signal ratio)
In short: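 ER-beta-UAS-bla HEK293T cells in 2% charcoal-stripped FBS medium treated with compound plus 1nM final 17-beta-estradiol for 16 hr at 37C. Beta-lactamase reporter read by FRET substrate fluorescence after 2 hours at room temperature.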

[2] = qHTS assay to identify small molecule agonists of the androgen receptor (AR) signaling pathway in the presence of an antagonist - cell viability counter screen (AID 1259379); note: nearly all actives have a fitted effect of over 25% in size; note: potency is the fitted concentration of half-maximal effect
In short: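 Cells: MDA-kb2 (MMTV-luc, AR and GR elements), 3,000/well, 5 hr settle. Added: nilutamide 3.0uM final, then compounds (15 conc.). Incubation: 16 hr, 37C, no CO2. Read-out: CellTiter-Fluor, 1 hr, fluorescence.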

[3] = qHTS assay to identify small molecule agonists of the estrogen receptor beta (ER-beta) signaling pathway - cell viability counter screen (AID 1259380); note: nearly all actives have a fitted effect of over 30% in size; note: potency is the fitted concentration of half-maximal effect
In short: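 HEK293T ER-beta-UAS-bla; 2% CS-FBS; 6 hr pre-plate, 16 hr cpd at 37C/5% CO2; LiveBLAzer read first, then CellTiter-Glo 30 min RT, luminescence.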

[4] = qHTS assay to identify small molecule antagonists of the estrogen receptor beta (ER-beta) signaling pathway - cell viability counter screen (AID 1259382); note: nearly all actives have a fitted effect of over 55% in size; note: potency is the fitted concentration of half-maximal effect
In short: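 Cells: ER-beta-UAS-bla HEK293T, 2,000/well, 2% CS-FBS, 6 hr settle. Cpd + E2 (1nM final), 16 hr, 37C/5% CO2. Bla FRET substrate 2 hr RT, then CellTiter-Glo 30 min RT, luminescence.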

[5] = target: Estrogen receptor (Homo sapiens) (UniProt P03372); test: qHTS assay to identify small molecule agonists of the estrogen receptor alpha (ER-alpha) signaling pathway in the presence of an antagonist (AID 1259383; calls by dose curve; note: top concentration of the series differs between compounds; nearly all actives have a fitted effect of over 15% in size)
In short: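 VM7Luc4E2, endog. ER-alpha + 4×ERE-luc; charcoal-stripped FBS, phenol red-free, 5 d; 24hr plating; +10.0nM ICI-182,780 (final); cpds 15 conc, 22hr, 37C/5% CO2; ONE-Glo luminescence.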

[6] = target: Progesterone receptor (Homo sapiens) (UniProt P06401); test: qHTS assay to identify small molecule agonists of the progesterone receptor (PR) signaling pathway (AID 1346784; calls by dose curve; note: nearly all actives have a fitted effect of over 30% in size)
In short: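 Reporter assay, GripTite PR-UAS-bla HEK 293T cells: 16 hr exposure to DMSO-dissolved compounds at 37C, 5% CO2, in steroid-depleted (2% charcoal-stripped FBS) medium; beta-lactamase measured by FRET fluorescence.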

[7] = target: Progesterone receptor (Homo sapiens) (UniProt P06401); test: qHTS assay to identify small molecule antagonists of the progesterone receptor (PR) signaling pathway (AID 1346795; active = well fitted inhibition curve with a large enough effect in the signal ratio in the repeat runs, not every such curve was filed as active; the % refers to the signal ratio; note: potency is the fitted concentration of half-maximal effect)
In short: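 Stimulus R5020 at 1 nM final; cells HEK293T PR-UAS-bla; medium with 2% charcoal-stripped FBS; compound exposure 16 hr at 37C, 5% CO2; detection by FRET beta-lactamase substrate, 2 hr, room temperature.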

[8] = qHTS assay to identify small molecule antagonists of the progesterone receptor (PR) signaling pathway - cell viability counter screen (AID 1346798); note: nearly all actives have a fitted effect of over 50% in size; note: potency is the fitted concentration of half-maximal effect
In short: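 In the same plates used for the beta-lactamase readout, cell viability of compound- and R5020-treated PR-UAS-bla HEK293T cells (16 hr, 37C) was assessed by CellTiter-Glo luminescence.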

[9] = qHTS assay to identify small molecule agonists of the progesterone receptor (PR) signaling pathway - cell viability counter screen (AID 1346799; calls by dose curve; note: nearly all actives have a fitted effect of over 45% in size; note: potency is the fitted concentration of half-maximal effect)
In short: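 Multiplexed viability read: CellTiter-Glo luminescence, 30 min RT, following LiveBLAzer FRET measurement on PR-UAS-bla HEK293T cells exposed to compounds 16 hr.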

[10] = qHTS assay to identify small molecule agonists of the TGF-beta/Smad signaling pathway - cell viability counter screen (AID 1346829); note: nearly all actives have a fitted effect of over 45% in size; note: potency is the fitted concentration of half-maximal effect
In short: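 SBE-bla HEK 293T cells plated overnight, compound exposure 5 hr at 37 C. Viability read in the same wells by CellTiter-Glo luminescence after 30 min at room temperature, following the beta-lactamase read.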

[11] = qHTS assay to identify small molecule agonists of the TGF-beta/Smad signaling pathway (AID 1346859; active = well fitted activation curve with a large enough effect in the signal ratio in the repeat runs, not every such curve was filed as active; the % refers to the signal ratio; note: series mostly up to about 77 µM)
In short: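 Screening used HEK 293T SBE-bla cells at 4,000/well. Test agents: 5 hr, 37 C. Detection: FRET substrate, 2 hr RT, then excitation 405 nm with emissions at 460 and 530 nm.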

[12] = target: Thyrotropin-releasing hormone receptor (Homo sapiens) (UniProt P34981); test: qHTS assay to identify small molecule antagonists of the thyrotropin-releasing hormone receptor (TRHR) signaling pathway (AID 1346877; active = well fitted inhibition curve with a large enough effect in the repeat runs, not every such curve was filed as active; note: series mostly up to about 51 µM)
In short: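 Intracellular calcium fluorescence, read kinetically every second over 3 min, reports TRH-evoked signalling in HEK293 cells carrying TRHR. Test compounds were added 5 min ahead of a 1 nM TRH challenge.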

[13] = target: Thyrotropin-releasing hormone receptor (Homo sapiens) (UniProt P34981); test: qHTS assay to identify small molecule agonists of the thyrotropin-releasing hormone receptor (TRHR) signaling pathway (AID 1346891; calls by dose curve; note: series mostly up to about 58 µM)
In short: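 Readout was intracellular calcium fluorescence in TRHR-Hek293 cells. Cells were incubated 18 h, dye-loaded 2 h at 37 °C, and treated with compound in agonist mode.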

[14] = Human pregnane X receptor (PXR) small molecule agonists, qHTS cell viability counter screen (AID 1346977); note: nearly all actives have a fitted effect of over 50% in size; note: potency is the fitted concentration of half-maximal effect
In short: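 In each well, the PXR reporter HepG2 line was checked for viability: CellTiter-Fluor reagent added 23hr post-dosing, fluorescence read after 1hr incubation at 37C.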

[15] = target: Androgen receptor (Homo sapiens) (UniProt P10275); test: qHTS assay to identify small molecule agonists of the androgen receptor (AR) signaling pathway in the presence of an antagonist (AID 1259381; calls by dose curve; note: nearly all actives have a fitted effect of over 15% in size)
In short: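 MDA-kb2 cells, 3,000/well, rested 5hr at 37C/0% CO2 → nilutamide 3.0uM final or buffer → compounds, 15 conc. → 16hr at 37C → ONE-Glo, 30min RT → luminescence.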

[16] = target: Thyrotropin receptor (Homo sapiens) (UniProt P16473); test: qHTS assay to identify small molecule antagonists of the thyroid stimulating hormone receptor (TSHR) signaling pathway (AID 1259385; calls by dose curve; note: nearly all actives have a fitted effect of over 20% in size)
In short: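 TSHR-HEK293 cells (800/well) plated 18 h, then compounds with Ro20-1724 and TSH at 1.5 ng/mL final, 30 min at room temperature. cAMP quantified by HTRF (cAMP-d2/anti-cAMP-cryptate, 1 h); 15 concentrations in triplicate.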

[17] = qHTS assay to identify small molecule antagonists of the TGF-beta/Smad signaling pathway - cell viability counter screen (AID 1346824); note: nearly all actives have a fitted effect of over 50% in size; note: potency is the fitted concentration of half-maximal effect
In short: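 SBE-bla HEK 293T cells, incubated overnight, then compound plus 0.25 ng/mL TGF-beta1 (stock added) for 5 hr at 37 C. Viability was read in the same wells by CellTiter-Glo luminescence after 30 min at room temperature.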

[18] = qHTS assay to identify small molecule agonists of the estrogen receptor alpha (ER-alpha) signaling pathway in the presence of an antagonist - cell viability counter screen (AID 1259386);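 note: cells exposed to compounds for 22 h at 37 °C before the viability read; nearly all actives have a fitted effect of over 30% in size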; note: potency is the fitted concentration of half-maximal effect
In short: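 VM7Luc4E2, stripped-serum pre-culture 5 d; 24hr plating; +ICI-182,780 10.0nM final; cpds 15 conc, 22hr, 37C/5% CO2; CellTiter-Fluor added at 21hr, fluorescence 1hr later.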

[19] = qHTS assay to identify small molecule agonists or antagonists of the thyroid stimulating hormone receptor (TSHR) signaling pathway - wild type cell line counter screen (AID 1259384; calls by dose curve)
In short: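 Wild-type Hek293 cells, 800/well, 18 h at 37C, then compound with Ro20-1724 for 30 min RT. cAMP by HTRF (cAMP-d2/anti-cAMP cryptate), 1 h RT, fluorescence read. 15 concentrations, triplicates.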

Measured: Potency

Sequence of Thyrotropin receptor (Homo sapiens) (P16473 whole entry, looked up): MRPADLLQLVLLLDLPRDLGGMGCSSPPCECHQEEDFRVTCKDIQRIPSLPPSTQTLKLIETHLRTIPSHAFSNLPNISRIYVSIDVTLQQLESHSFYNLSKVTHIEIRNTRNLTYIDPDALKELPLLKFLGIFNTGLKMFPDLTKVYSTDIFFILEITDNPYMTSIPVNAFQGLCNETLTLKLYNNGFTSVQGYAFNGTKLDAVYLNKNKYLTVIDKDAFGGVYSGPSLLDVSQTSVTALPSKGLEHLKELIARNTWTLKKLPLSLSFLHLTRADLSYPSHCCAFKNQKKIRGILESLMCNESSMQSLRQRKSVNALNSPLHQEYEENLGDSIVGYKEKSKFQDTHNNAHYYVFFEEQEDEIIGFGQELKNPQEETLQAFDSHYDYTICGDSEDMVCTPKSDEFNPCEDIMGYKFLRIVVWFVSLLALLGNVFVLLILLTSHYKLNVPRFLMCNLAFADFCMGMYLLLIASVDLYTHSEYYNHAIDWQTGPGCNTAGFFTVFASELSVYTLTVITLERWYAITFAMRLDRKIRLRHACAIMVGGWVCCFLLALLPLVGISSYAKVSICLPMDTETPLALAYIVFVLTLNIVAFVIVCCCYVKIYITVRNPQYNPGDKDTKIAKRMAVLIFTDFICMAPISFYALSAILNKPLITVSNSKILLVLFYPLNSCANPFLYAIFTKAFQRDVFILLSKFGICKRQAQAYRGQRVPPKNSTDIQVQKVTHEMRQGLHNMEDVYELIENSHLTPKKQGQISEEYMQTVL
Sequence of Progesterone receptor (Homo sapiens) (P06401 whole entry, looked up): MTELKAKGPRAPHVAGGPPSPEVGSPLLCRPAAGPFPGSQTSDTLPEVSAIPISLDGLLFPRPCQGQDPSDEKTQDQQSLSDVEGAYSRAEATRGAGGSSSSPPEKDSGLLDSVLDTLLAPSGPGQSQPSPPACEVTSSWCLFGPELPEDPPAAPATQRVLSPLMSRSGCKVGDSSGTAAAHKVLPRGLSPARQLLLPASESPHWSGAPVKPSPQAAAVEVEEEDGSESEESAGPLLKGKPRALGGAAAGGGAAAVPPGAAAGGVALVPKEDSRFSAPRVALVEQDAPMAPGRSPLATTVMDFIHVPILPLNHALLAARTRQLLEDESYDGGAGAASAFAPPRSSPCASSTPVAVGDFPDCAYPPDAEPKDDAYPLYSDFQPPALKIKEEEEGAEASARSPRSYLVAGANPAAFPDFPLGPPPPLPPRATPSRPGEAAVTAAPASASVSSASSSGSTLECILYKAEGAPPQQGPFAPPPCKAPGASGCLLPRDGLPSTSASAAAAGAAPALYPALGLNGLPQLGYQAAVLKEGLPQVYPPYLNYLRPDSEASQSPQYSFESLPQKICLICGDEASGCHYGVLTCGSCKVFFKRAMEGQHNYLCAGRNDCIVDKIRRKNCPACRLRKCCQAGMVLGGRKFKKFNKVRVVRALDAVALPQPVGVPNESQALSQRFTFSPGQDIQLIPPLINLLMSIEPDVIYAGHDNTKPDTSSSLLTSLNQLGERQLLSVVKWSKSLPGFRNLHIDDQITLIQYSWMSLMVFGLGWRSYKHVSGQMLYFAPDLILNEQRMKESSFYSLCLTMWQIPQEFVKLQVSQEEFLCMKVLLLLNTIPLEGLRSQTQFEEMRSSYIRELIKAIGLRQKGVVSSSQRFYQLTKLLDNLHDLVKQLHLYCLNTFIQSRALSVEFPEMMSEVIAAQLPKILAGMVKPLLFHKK
Sequence of Thyrotropin-releasing hormone receptor (Homo sapiens) (P34981 whole entry, looked up): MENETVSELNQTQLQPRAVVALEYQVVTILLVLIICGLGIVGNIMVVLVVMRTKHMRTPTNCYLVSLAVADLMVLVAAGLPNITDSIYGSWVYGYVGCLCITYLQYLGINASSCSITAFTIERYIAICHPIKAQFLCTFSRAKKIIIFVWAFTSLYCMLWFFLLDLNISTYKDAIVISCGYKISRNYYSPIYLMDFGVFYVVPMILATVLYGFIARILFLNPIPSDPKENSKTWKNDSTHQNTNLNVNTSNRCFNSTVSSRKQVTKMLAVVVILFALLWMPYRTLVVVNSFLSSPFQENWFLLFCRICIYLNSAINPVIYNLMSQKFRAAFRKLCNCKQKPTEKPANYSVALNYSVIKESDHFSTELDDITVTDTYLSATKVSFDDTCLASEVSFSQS
Sequence of Androgen receptor (Homo sapiens) (P10275 whole entry, looked up): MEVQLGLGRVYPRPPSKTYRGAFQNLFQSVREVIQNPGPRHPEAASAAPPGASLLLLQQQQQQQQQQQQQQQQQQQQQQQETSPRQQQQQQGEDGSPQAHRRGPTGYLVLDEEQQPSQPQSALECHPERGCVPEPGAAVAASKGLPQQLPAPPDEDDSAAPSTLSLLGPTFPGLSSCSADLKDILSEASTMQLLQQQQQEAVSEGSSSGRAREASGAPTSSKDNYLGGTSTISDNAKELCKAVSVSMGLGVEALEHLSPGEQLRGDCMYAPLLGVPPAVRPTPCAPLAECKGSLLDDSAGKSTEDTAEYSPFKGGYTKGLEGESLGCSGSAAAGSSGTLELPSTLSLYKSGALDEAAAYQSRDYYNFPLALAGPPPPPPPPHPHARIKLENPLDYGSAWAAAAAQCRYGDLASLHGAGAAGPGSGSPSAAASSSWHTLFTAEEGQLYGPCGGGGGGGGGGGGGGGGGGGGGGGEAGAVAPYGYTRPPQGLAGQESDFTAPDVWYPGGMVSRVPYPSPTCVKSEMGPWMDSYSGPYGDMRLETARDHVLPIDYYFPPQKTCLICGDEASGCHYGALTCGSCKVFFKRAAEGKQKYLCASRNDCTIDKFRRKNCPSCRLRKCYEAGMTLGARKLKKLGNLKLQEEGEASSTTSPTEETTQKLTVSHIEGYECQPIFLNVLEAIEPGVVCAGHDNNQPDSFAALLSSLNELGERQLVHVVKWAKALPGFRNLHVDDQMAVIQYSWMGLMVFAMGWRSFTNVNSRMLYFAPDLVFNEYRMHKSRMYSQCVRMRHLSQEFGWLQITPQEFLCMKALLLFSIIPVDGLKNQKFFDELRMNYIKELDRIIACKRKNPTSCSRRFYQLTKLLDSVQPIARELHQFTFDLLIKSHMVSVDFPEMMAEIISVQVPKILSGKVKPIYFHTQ
Sequence of Estrogen receptor (Homo sapiens) (P03372 whole entry, looked up): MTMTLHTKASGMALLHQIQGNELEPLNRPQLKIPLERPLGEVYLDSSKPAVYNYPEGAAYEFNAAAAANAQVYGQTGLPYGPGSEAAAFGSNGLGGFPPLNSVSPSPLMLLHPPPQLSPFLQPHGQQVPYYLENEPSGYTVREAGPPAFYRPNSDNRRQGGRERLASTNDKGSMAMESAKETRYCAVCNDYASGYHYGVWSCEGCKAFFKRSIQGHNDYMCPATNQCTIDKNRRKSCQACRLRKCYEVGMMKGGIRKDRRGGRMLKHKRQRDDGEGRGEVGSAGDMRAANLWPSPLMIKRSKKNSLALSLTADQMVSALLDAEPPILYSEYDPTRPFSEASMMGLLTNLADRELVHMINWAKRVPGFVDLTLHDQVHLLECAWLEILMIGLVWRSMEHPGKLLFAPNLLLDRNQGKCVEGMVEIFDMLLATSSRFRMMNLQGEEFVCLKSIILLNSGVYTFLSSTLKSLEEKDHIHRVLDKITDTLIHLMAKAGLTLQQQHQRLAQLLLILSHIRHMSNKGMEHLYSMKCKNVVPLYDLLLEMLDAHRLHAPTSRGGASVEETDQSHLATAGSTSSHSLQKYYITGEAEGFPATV
Sequence of Estrogen receptor beta (Homo sapiens) (Q92731 whole entry, looked up): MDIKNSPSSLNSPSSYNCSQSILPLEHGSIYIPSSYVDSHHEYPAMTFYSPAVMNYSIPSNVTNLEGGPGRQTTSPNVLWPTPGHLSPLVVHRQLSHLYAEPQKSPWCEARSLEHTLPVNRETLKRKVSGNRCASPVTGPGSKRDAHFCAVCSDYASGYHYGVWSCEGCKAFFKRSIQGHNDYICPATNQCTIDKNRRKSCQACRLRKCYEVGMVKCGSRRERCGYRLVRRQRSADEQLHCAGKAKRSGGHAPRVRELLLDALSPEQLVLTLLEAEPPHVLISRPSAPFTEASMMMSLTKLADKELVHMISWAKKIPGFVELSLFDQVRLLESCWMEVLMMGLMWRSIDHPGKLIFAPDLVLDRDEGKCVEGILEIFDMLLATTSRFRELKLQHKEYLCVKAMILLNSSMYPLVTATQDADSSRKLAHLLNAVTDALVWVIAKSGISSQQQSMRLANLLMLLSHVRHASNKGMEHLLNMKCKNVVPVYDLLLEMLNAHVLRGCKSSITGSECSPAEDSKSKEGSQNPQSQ

C1CCC2CCCCC2C1 (stereo not given)
not listed: [15] | [16] | [17] | [18] | [19]
inactive: all other assays above

CCCCCCCCCCCCCCCCCCn1cc[n+](C)c1
inactive: [15] | [5] | [16] | [6] | [12] | [13]
active: [2] 21.6 µM | [3] 30.5 µM | [4] 30.5 µM | [7] 54.2 µM | [9] 30.5 µM | [17] 21.7 µM | [10] 48.7 µM | [14] 8.58 µM

O=[N+]([O-])c1ccc2ccc3cccc4ccc1c2c34
active: [2] 48.5 µM | [3] 30.6 µM | [18] 38.5 µM
not listed: [1] | [7] | [11] | [14] | [16] | [19]
inactive: all other assays above

CCOCn1c(-c2ccc(Cl)cc2)c(C#N)c(Br)c1C(F)(F)F
active: [2] 6.86 µM | [3] 27.3 µM | [4] 34.4 µM | [18] 8.63 µM | [8] 12.2 µM | [9] 12.2 µM | [14] 0.864 µM
inactive: [5] | [19] | [12] | [13]

CN(C)C1CSSSC1
not listed: [1] | [15] | [17]
inactive: all other assays above

CCOC(=O)CC(=O)CCl
active: [2] 61.1 µM
not listed: [1] | [12] | [13] | [16] | [19]
inactive: all other assays above

ClC1=C(Cl)[C@]2(Cl)[C@H]3[C@H]([C@H]4C=C[C@H]3C4)[C@@]1(Cl)C2(Cl)Cl
not listed: [1] | [7] | [8] | [9] | [15] | [17]
inactive: all other assays above
